# Source: ChEMBL document CHEMBL3988442, “University of Dundee, Small-Polar-MMV Screening Library” (2021)
# Molecular target: AMP-activated protein kinase, AMPK (Homo sapiens) (UniProt P54646+O43741+P54619+Q9UGJ0+Q9Y478+Q13131+Q9UGI9)
# Assay: AMP-dependent Kinase enzyme assay. An in vitro enzyme assay that detects ADP turnover that is directly proportional to AMPK activity. This uses naive AMPK that is activated during the assay with MK-8722
# Type: functional
# Design: scale not given: direction of the effect not stated beside the values
# Conditions: 30 µM
row,Compound,Percent Effect
1,CCCC(=O)NC1CCCN(c2nc3ccccc3cc2CO)C1 (stereo not given),6.66%
2,CCc1nnc(C(C)N2CCN(CCC(C)(C)C)CC2)o1 (stereo not given),8.59%
3,N#Cc1cccnc1Nc1ccc(N2CCC(C(N)=O)CC2)cc1,19%
4,COc1ccc2c(c1)CCCN(C(=O)NCC1CCCO1)C2 (stereo not given),5.17%
5,CN(Cc1ccc(OCC(=O)N2CCOCC2)cc1)S(C)(=O)=O,-30.8%
6,Cc1cccc(-c2noc(Cn3nc(C(N)=O)ccc3=O)n2)c1,5.3%
7,CCc1nc(C)c(C(=O)N2C[C@@H](C(=O)O)[C@H](C3CC3)C2)s1,2.29%
8,CN(C)C(=O)c1ccccc1NC(=O)N[C@@H]1c2ccccc2C[C@@H]1O,3.27%
9,CCOC(=O)C1(NCC(=O)Nc2cc(C)ccc2OC)CCCC1,0.781%
10,COCCNc1nc(C)nc2c1CCN(C[C@H]1CC[C@@H](N)CC1)CC2,1.5%
11,O=C(Cc1ccon1)NC1CCCN(c2ccccc2F)C1=O (stereo not given),1.71%
12,Cc1cc(C(=O)NCCN2CCC(C)CC2)nn1C(C)(C)C,5.48%
13,O=C(c1ccc2[nH]cnc2c1)N1CCC(Oc2ccccn2)CC1,3.35%
14,Cc1cnn(CCCNC(=O)NCCS(=O)(=O)Nc2ccccc2)c1,13.3%
15,Cc1nsc(C(=O)NCCc2ccc(F)cc2)n1,-2.41%
16,CCC(C)c1csc(NC(=O)Cc2csc(-c3nnc[nH]3)n2)n1 (stereo not given),10.5%
17,Cc1nc(CN2CCN(S(=O)(=O)N3CCCCC3)CC2)oc1C,-4.45%
18,NC(=O)COc1ccc(CN2CCC(O)(CN3CCCCC3)C2)cc1Cl (stereo not given),2.63%
19,O=C(N1CC(c2cccnc2)C1)C1(c2ccc(F)cc2)CCOCC1,0.43%
20,CC(CC(F)(F)F)NCc1ccccc1-n1ccnc1 (stereo not given),-3.96%

row,Compound,Percent Effect
1,CC(C(=O)NCC(C)(C)c1ccc2c(c1)OCO2)n1ccnc1 (stereo not given),0.66%
2,CC(=O)N1CCN(CCNC(=O)NC(C)Cn2ccnc2)CC1 (stereo not given),-2.62%
3,CCC(=O)Nc1cccc(OCC(=O)N[C@@H]2C[C@H]3CC[C@@H]2C3)c1,3.88%
4,COC(=O)c1cccc(S(=O)(=O)NCC(c2ccco2)N2CCCC2)c1 (stereo not given),-6.45%
5,CCc1cc(NC(CCO)c2ccc(OC)cc2)n2nccc2n1 (stereo not given),2.19%
6,CN(C)c1ccc(C(=O)Nc2ccn(Cc3ccccn3)n2)cn1,18.9%
7,CCC1(CC)CC(=O)N(CC(O)c2cc(F)ccc2F)C1=O (stereo not given),11.8%
8,COC(=O)CNC(=O)c1ccn(-c2ccc(Cl)c(Cl)c2)n1,13.8%
9,CNS(=O)(=O)CC(=O)NCc1cc2c(s1)CCC(C)(C)C2,-1.02%
10,CN(C)CC1(O)CCCN(C(=O)Cn2ccc3ccccc32)CC1 (stereo not given),-8.54%
11,CC(C)CN(C(=O)Nc1cccc(C(=O)N(C)C)c1)C1CC1,0.783%
12,COCCCNC(=O)Cc1nc(-c2ccncc2)n[nH]1,14.5%
13,CCc1ncc2c(n1)CN(Cc1nc(-c3ccco3)oc1C)CC2,-22.8%
14,Cc1nccn1[C@@H]1CC[C@@H](N(C)S(=O)(=O)c2ccccc2F)[C@H]1O,5.86%
15,Cc1ccc(S(C)(=O)=O)cc1NCC(=O)NCCC1=CCCCC1,0.0953%
16,CC(CNC(=O)CCn1cncn1)N1CCc2ccccc21 (stereo not given),6.66%
17,Cc1ccc(OCc2occc2C(=O)N2C[C@@H]3[C@@H](CN(C)C)[C@@H]3C2)cc1,14%
18,CCC(C)C(=O)N(Cc1ccccn1)C1CC1 (stereo not given),2.05%
19,CCOc1ccc2cc(C(=O)NCCNc3ccc(C)nn3)[nH]c2c1,6.22%
20,NC(=O)CN(Cc1ncc(-c2ccc(Cl)cc2)o1)C1CCCC1,-5.3%
